Common to all, as to experiment: NCI-60 one-dose screen, 48 h (100 = growth as untreated, 0 = no growth, -100 = all killed)
Holding throughout (settings): 10 µM unless noted

Assay [1] has as its system SR leukemia.
Assay [2] deals with RPMI-8226 leukemia.
For assay [3], the system named is OVCAR-8 ovarian.
In assay [4] the test system is OVCAR-5 ovarian.
Assay [5] concerns OVCAR-4 ovarian.
The subject of assay [6] is SK-OV-3 ovarian.
Assay [7] has as its system IGROV1 ovarian.
Assay [8] concerns OVCAR-3 ovarian.
Assay [9] relates to HS 578T breast.
Assay [10] relates to NCI/ADR-RES ovarian.
The subject of assay [11] is T-47D breast.
Assay [12] relates to BT-549 breast.
Assay [13] has as its system MDA-MB-435 melanoma.
Assay [14] relates to SW-620 colon.
Assay [15] concerns MCF7 breast.
The subject of assay [16] is HCT-116 colon.
Assay [17] has as its system HCC-2998 colon.
The test system of assay [18] is KM12 colon.
For assay [19], the system named is MDA-MB-468 breast.

SMILES strings stand for the structures. About 83,000 compounds went through this panel and 20% of them were active in at least one assay; those are over-represented in the sample as a whole.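 Treatment: one concentration, 48 hours, 96-well format. Scoring: percent growth, with anything below 10 considered active.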 A number with no mark means an inactive call. Activity calls are given as the source filed them.

This is an account of results in PubChem BioAssay (NCI).

As for `CCCCSc1nc(NCCc2c[nH]c3ccccc23)c(C#N)c(-c2ccc(F)cc2)n1`, the growth in assay [1] is 5.24% (active); in assay [2], 49.7%; in assay [3], 75.1%; in [4] it was 97.3%; in [5] it was 76.1%; in assay [6], 83%. For the same compound, the growth in [7] was 92.3%; in assay [8], 74.3%; in assay [9], 58.3%; in [10] it was 58.2%; in [11], 48.5%; in assay [12], 101%. For the same compound, the growth in [13] was 73.1%; in assay [14] it was 60.4%; in assay [15], 44.8%; in assay [16] it was 26.5%; in assay [17], 64.9%; in assay [18] it was 32%. Besides, the growth in assay [19] is 69.8%.
For `CCCCNC(=S)Nc1ccc(OCc2nc3ccccc3[nH]2)cc1`, the growth in assay [1] is 53.7%; in [2], 58.8%; in assay [3], 59.3%; in assay [4], 86%; in [5], 57.2%; in [6], 113%. The growth in assay [7] was 78.6%; in assay [8], 60.3%; in assay [9], 92.3%; in assay [10], 65.9%; in assay [11], 45.3%; in assay [12], 65.9%. Besides, the growth was 49.6% in assay [13]; 91.5% in [14]; 46.5% in [15]; 63.7% in assay [16]; 59.6% in [17]; 1.01% (active) in [18]. The growth in [19] was 69.6%.
As for `CCCSc1nc(NCCc2c[nH]c3ccccc23)c(C#N)c(-c2ccc(OC)cc2)n1`, the growth is 4.81% (active) in assay [1]; 23.9% in assay [2]; 67.9% in assay [3]; 82.1% in [4]; 61.2% in assay [5]; 90.6% in assay [6]. Moreover, the growth in assay [7] is 91.2%; in assay [8], 82.3%; in [9], 42.9%; in assay [10] it was 47.9%; in [11], 15.3%; in assay [12], 83.2%. In addition, the growth in [13] was 62.5%; in assay [14] it was 42.5%; in assay [15] it was 7.41% (active); in assay [16], 20.8%; in [17], 48%; in assay [18], 37.1%. For the same compound, in assay [19], the growth was 26.4%.
For the compound `O=C(CSc1nc2ccccc2c(=O)[nH]1)NCCN1CCCCC1`, the growth was 90.9% in assay [1]; 100% in [2]; 97.7% in assay [3]; 94.2% in assay [4]; 98.8% in assay [5]; 107% in assay [6]. In addition, the growth in [7] was 104%; in assay [8] it was 105%; in assay [9], 94.1%; in assay [10], 102%; in [11], 100%; in assay [12], 104%. The growth is 95.1% in [13]; 97% in [14]; 90.8% in assay [15]; 104% in assay [16]; 108% in [17]; 98.3% in assay [18]. Moreover, the growth in assay [19] is 96.9%.
For `C#CCOc1cc(N(CC)CC)ccc1C(C(=O)NC(C)(C)C)N(C(=O)C1CCc2cc(F)ccc2O1)c1ccccc1F` (stereo not drawn), the growth is 16.3% in [1]; 18% in assay [2]; 31.7% in [3]; 57.7% in assay [4]; 43.4% in [5]; 39.6% in assay [6]. Further, the growth in assay [7] is 54%; in assay [8] it was 33.1%; in assay [9] it was 68.7%; in assay [10] it was 42.5%; in assay [11], 30.2%; in [12], 40.3%. The growth in assay [13] is 35.9%; in assay [14] it was 42.1%; in [15], 16.6%; in assay [16], 20.5%; in assay [17] it was 73.2%; in assay [18], 18.8%. In addition, the growth in assay [19] was 25.5%.
Consider `COc1cc2c3c(n(CCCN4CCC[C@@H]4CO)c(=O)c2cc1OC)-c1cc2c(cc1C3=O)OCO2`, for which the growth in assay [1] was -25.5% (active); in assay [2], -28.4% (active); in [3] it was -76.8% (active); in [4], -98.7% (active); in assay [5] it was -82.2% (active); in assay [6] it was 27.1%. Also, the growth is -88.9% (active) in assay [7]; -94.4% (active) in assay [8]; -6.35% (active) in assay [9]; -67.4% (active) in assay [10]; 49.3% in assay [11]; 34.9% in assay [12]. For the same compound, the growth in assay [13] was -86.8% (active); in assay [14], -77.8% (active); in [15] it was -84.9% (active); in [16], -59.1% (active); in [17], -99.4% (active); in [18] it was -98.2% (active). Also, the growth in [19] was -92.4% (active).
Consider `Nc1nnc(-c2c[nH]c3ncc(Br)cc23)c(-c2c[nH]c3ccc(F)cc23)n1`, for which the growth in assay [1] is 13.6%; in assay [2], 33.7%; in assay [3] it was 39%; in assay [4], 48.6%; in assay [5] it was 59.6%; in assay [6], 80.5%. For the same compound, the growth in assay [7] is 37.4%; in [8], 33.2%; in [9], 28%; in assay [10], 70.7%; in assay [11], 38.2%; in [12] it was 54.4%. In addition, the growth in assay [13] was 26%; in assay [14] it was 20.9%; in [15], 18.6%; in [16] it was 26%; in [17], 45.9%; in assay [18] it was 30.5%. The growth in assay [19] was 13.1%.
